Data from PubChem BioAssay (NCI).
This is part of a sample that, as a whole, favours compounds with a hit. Of some 83,000 tested, about 20% had one in any assay.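 Note: values are percent growth. 100 is the growth of untreated cells, values between 100 and 0 indicate rising inhibition; between -100 and 0 indicates cell death.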 A number with no mark means an inactive call. Active and inactive are the calls of the source. Rule for the calls: active = growth percent below 10; inactive = the rest.

These molecules were tested on HCT-116 colon (assay: NCI-60 one-dose screen, 48 h (100 = growth as untreated, 0 = no growth, -100 = all killed)). Settings: 10 µM unless noted.

Structure (SMILES) | growth
COC(=O)c1cc(-c2cccs2)c(C#N)c(N)c1C#N | 95.5%
Cc1cc(Nc2nc(C(=O)Nc3ccccc3)nc3ccccc23)n[nH]1 | 45.6%
CNC(C)=O | 105%
CN(C)c1ccc(-c2ccc(-c3ccc(C(=N)N)cn3)o2)cc1 | -62.4% (active)
CCN1C(=O)N(CC)C2C1NN=c1s/c(=C\c3cccc(F)c3)c(=O)n12 (stereo unspecified) | 6.81% (active)
O=C(CC(O)c1ccncc1)c1ccccc1 (stereo unspecified) | 15.5%
CCN1C(=S)N(CC)C2Nn3c(s/c(=C4\C(=O)N(C)c5ccccc54)c3=O)=NC21 (stereo unspecified) | 7.36% (active)
O=C(Nc1ccc(Cl)cc1)c1cc(-c2ccc(F)cc2)c2sc(=O)[nH]c2n1 | 3.3% (active)
C#CCN1C(=O)/C(=c2\sc3n(c2=O)NC2C(N=3)N(CC)C(=O)N2CC)c2ccccc21 (stereo unspecified) | 27%
C=C1C(=O)O[C@H]2[C@H]1CC/C(COC(=O)NCc1cc(OC)cc(OC)c1)=C\CC[C@@]1(C)O[C@@H]21 | -60.4% (active)
COc1ccc(C2CC(=O)Nc3c2c(C)nn3-c2nc3ccccc3[nH]2)cc1OC (stereo unspecified) | 17.4%
COc1ccc(NC(=O)CSc2nc3ccccc3c(=O)n2Cc2cc(OC)c(OC)c(OC)c2)cc1 | 89.5%
COc1cccc(NC(=O)Cn2cc3c(=O)oc4ccccc4c3n2)c1 | 99.5%
CCCCCC(=O)OCc1ccccc1 | 93.8%
CCCCCCCCCN1C(=O)/C(=c2\sc3n(c2=O)C2C(NN=3)N(CC)C(=O)N2CC)c2ccccc21 (stereo unspecified) | 5.86% (active)
Nc1c(C(=O)Nc2cccc([N+](=O)[O-])c2)sc2nc3c(cc12)C(O)CCC3 (stereo unspecified) | 24.1%
COc1ccc(/C=c2\sc3n(c2=O)C2C(NN=3)N(C)C(=O)N2C)cc1 (stereo unspecified) | 22.5%
CC(Br)C(O)c1cc2c(cc1Br)OCO2 (stereo unspecified) | 101%
CC/C=C\C/C=C\C[C@H]1C/C=C2/C(=O)C=C[C@H]2C/C=C\CCC(=O)O1 | -63.4% (active)

Structure (SMILES) | growth
CCN(C(=O)c1cc2ccccc2[nH]1)[C@H]1CCC[C@@H](NCc2ccc(OC)cc2)C1 | 92.1%
COc1ccc(NC(=O)/N=c2\oc3c(OC)cccc3cc2-c2cc3ccccc3[nH]2)cc1 | 28.1%
COc1ccc(/C=N/NC(=O)Cn2c(Cc3cccc4ccccc34)nc3ccccc32)cc1 | 100%
COc1cccc2cc(-c3cc4ccccc4[nH]3)/c(=N/C(=S)Nc3ccccc3)oc12 | 59.6%
CCCCCCCCCCCCOB(OCCCCCCCCCCCC)OCCCCCCCCCCCC | 123%
COc1ccc(/C=C/C(=O)OCC(=O)NNC(=O)c2ccccc2)cc1OC | 103%
COc1ccc(NC(=S)/N=c2\oc3c(OC)cccc3cc2-c2cc3ccccc3[nH]2)cc1 | 64.7%
Cc1oc2nc[nH]c(=O)c2c1C(=O)/C=C/c1ccc(Cl)cc1 | 13.7%
COc1ccc(Cl)cc1NC(N)=S | 102%
c1ccn2nnnc2c1 | 87.5%
O=C(/C=C/CN1CCCCC1)Nc1cc2c(Nc3ccc(F)c(Cl)c3F)ncnc2cc1OCCOC(F)F | 6.6% (active)
CCN1C(=O)N(CC)C2Nn3c(s/c(=C4\C(=O)N(C5CCCC5)c5ccccc54)c3=O)=NC21 (stereo unspecified) | 19.8%
C=CCN=C1NC(=O)/C(=C/c2cc(C(C)(C)C)c(O)c(C(C)(C)C)c2)S1 | 46.4%
Nc1c(C(=O)Nc2ccccc2)sc2nc3c(cc12)CCCCC3 | 11.2%
O=C1N=C(c2c(-c3[nH]c(=O)c4ccc(Br)cc4c3O)c(O)c3ccccc3c2O)C(=O)c2cc(Br)ccc21 | -21.7% (active)
CCCCCCCC/C=C\CCCCCCCCOc1ccccc1CCOP(=O)(O)OCC[N+](C)(C)C | 27.2%
CC(C)C[C@H](NC(=O)[C@@H](Cc1ccccc1)n1ccc(Nc2ccccc2)cc1=O)B(O)O | -37.9% (active)
COc1ccc(/C=C2\Oc3cc(OCCN4CCCC4)ccc3C2=O)c(OC)c1 | 41.3%
Oc1ccc(N=Cc2ccccc2)cc1 | 60.8%

The molecules below were run on HCC-2998 colon in the same assay as above. Settings: 10 µM unless noted.

Structure (SMILES) | growth
COC(=O)c1cc(-c2cccs2)c(C#N)c(N)c1C#N | 106%
Cc1cc(Nc2nc(C(=O)Nc3ccccc3)nc3ccccc23)n[nH]1 | 84.3%
CNC(C)=O | 101%
CN(C)c1ccc(-c2ccc(-c3ccc(C(=N)N)cn3)o2)cc1 | -73.5% (active)
CCN1C(=O)N(CC)C2C1NN=c1s/c(=C\c3cccc(F)c3)c(=O)n12 (stereo unspecified) | 19.5%
O=C(CC(O)c1ccncc1)c1ccccc1 (stereo unspecified) | 19.2%
CCN1C(=S)N(CC)C2Nn3c(s/c(=C4\C(=O)N(C)c5ccccc54)c3=O)=NC21 (stereo unspecified) | 79%
O=C(Nc1ccc(Cl)cc1)c1cc(-c2ccc(F)cc2)c2sc(=O)[nH]c2n1 | 22%
C#CCN1C(=O)/C(=c2\sc3n(c2=O)NC2C(N=3)N(CC)C(=O)N2CC)c2ccccc21 (stereo unspecified) | 100%
C=C1C(=O)O[C@H]2[C@H]1CC/C(COC(=O)NCc1cc(OC)cc(OC)c1)=C\CC[C@@]1(C)O[C@@H]21 | 63.8%
COc1ccc(C2CC(=O)Nc3c2c(C)nn3-c2nc3ccccc3[nH]2)cc1OC (stereo unspecified) | 96.5%
COc1ccc(NC(=O)CSc2nc3ccccc3c(=O)n2Cc2cc(OC)c(OC)c(OC)c2)cc1 | 109%
COc1cccc(NC(=O)Cn2cc3c(=O)oc4ccccc4c3n2)c1 | 110%
CCCCCC(=O)OCc1ccccc1 | 96.9%
CCCCCCCCCN1C(=O)/C(=c2\sc3n(c2=O)C2C(NN=3)N(CC)C(=O)N2CC)c2ccccc21 (stereo unspecified) | 102%
Nc1c(C(=O)Nc2cccc([N+](=O)[O-])c2)sc2nc3c(cc12)C(O)CCC3 (stereo unspecified) | 87.6%
COc1ccc(/C=c2\sc3n(c2=O)C2C(NN=3)N(C)C(=O)N2C)cc1 (stereo unspecified) | 54.9%
CC(Br)C(O)c1cc2c(cc1Br)OCO2 (stereo unspecified) | 111%
CC/C=C\C/C=C\C[C@H]1C/C=C2/C(=O)C=C[C@H]2C/C=C\CCC(=O)O1 | -59.2% (active)

Structure (SMILES) | growth
CCN(C(=O)c1cc2ccccc2[nH]1)[C@H]1CCC[C@@H](NCc2ccc(OC)cc2)C1 | 78.3%
COc1ccc(NC(=O)/N=c2\oc3c(OC)cccc3cc2-c2cc3ccccc3[nH]2)cc1 | 95.5%
COc1ccc(/C=N/NC(=O)Cn2c(Cc3cccc4ccccc34)nc3ccccc32)cc1 | 107%
COc1cccc2cc(-c3cc4ccccc4[nH]3)/c(=N/C(=S)Nc3ccccc3)oc12 | 82.6%
CCCCCCCCCCCCOB(OCCCCCCCCCCCC)OCCCCCCCCCCCC | 91.6%
COc1ccc(/C=C/C(=O)OCC(=O)NNC(=O)c2ccccc2)cc1OC | 127%
COc1ccc(NC(=S)/N=c2\oc3c(OC)cccc3cc2-c2cc3ccccc3[nH]2)cc1 | 101%
Cc1oc2nc[nH]c(=O)c2c1C(=O)/C=C/c1ccc(Cl)cc1 | 83.1%
COc1ccc(Cl)cc1NC(N)=S | 102%
c1ccn2nnnc2c1 | 91.6%
O=C(/C=C/CN1CCCCC1)Nc1cc2c(Nc3ccc(F)c(Cl)c3F)ncnc2cc1OCCOC(F)F | 40.6%
CCN1C(=O)N(CC)C2Nn3c(s/c(=C4\C(=O)N(C5CCCC5)c5ccccc54)c3=O)=NC21 (stereo unspecified) | 91.8%
C=CCN=C1NC(=O)/C(=C/c2cc(C(C)(C)C)c(O)c(C(C)(C)C)c2)S1 | 89.8%
Nc1c(C(=O)Nc2ccccc2)sc2nc3c(cc12)CCCCC3 | 43.5%
O=C1N=C(c2c(-c3[nH]c(=O)c4ccc(Br)cc4c3O)c(O)c3ccccc3c2O)C(=O)c2cc(Br)ccc21 | -44.3% (active)
CCCCCCCC/C=C\CCCCCCCCOc1ccccc1CCOP(=O)(O)OCC[N+](C)(C)C | 74.3%
CC(C)C[C@H](NC(=O)[C@@H](Cc1ccccc1)n1ccc(Nc2ccccc2)cc1=O)B(O)O | -83.8% (active)
COc1ccc(/C=C2\Oc3cc(OCCN4CCCC4)ccc3C2=O)c(OC)c1 | 98.2%
Oc1ccc(N=Cc2ccccc2)cc1 | 100%
